Test results from PubChem BioAssay AID686978 (National Center for Advancing Translational Sciences (NCATS), 2013).
About 64,000 (15%) of roughly 420,000 compounds were called active. Roughly 27% stayed inconclusive and do not appear here. Calls follow the shape of the dose curve; as a rule, active = well fitted inhibition curve with a large enough effect; inconclusive = small, poorly fitted or top-dose-only effect; inactive = flat fitted curve, though single readings scatter. Only a sample is shown. Entries that show only a call come without a potency.

Assay: qHTS for Inhibitors of human tyrosyl-DNA phosphodiesterase 1 (TDP1): qHTS in cells in absence of CPT; also: nearly all actives have a fitted effect of over 55% in size
Details: DT40 Tdp1-/- hTDP1 cells, no CPT, ATP luminescence, 48 h; activity change, negative = growth inhibition: at 46.2 µM (top of the series)
Outline: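 Seeded 400 DT40-hTDP1 cells/well (vehicle DMSO, no 20 nM CPT); pinned compounds; ≥48 hr at 37 °C; CellTiter-Glo luminescence as viability measure.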
Potency is read from the fitted curve at half-maximal effect.

| Compound | Potency |
| --- | --- |
| Cc1cccc(N(CC(O)CN(C)C)S(=O)(=O)c2ccccc2)c1 (centres undefined) | inactive |
| Cc1ccc2oc(=O)c3cnn(CC(=O)N4CCCCCC4)c3c2c1 | inactive |
| COc1ccc(Cl)cc1C=CC=Nc1ccc(S(N)(=O)=O)cc1 | 16.4 µM (active) |
| Oc1ccc(Br)cc1C1C=C(c2ccc3c(c2)OCO3)NC(c2ccc(Cl)cc2)N1 (centres undefined) | 5.01 µM (active) |
| C=CCC[C@H](Cc1ccc(F)cc1)C(=O)OC[C@@H](Cc1c[nH]c2ccccc12)NC(=O)[C@H](CC=C)CC(=O)N[C@H](CO)Cc1ccccc1 | 20.6 µM (active) |
| Cc1ccc(-n2cc(CN(C)Cc3nccn3C)c(-c3cccc(C)c3)n2)cc1 | 23.1 µM (active) |
| COC(=O)CN1C(=O)C(O)=C(C(C)=O)C1c1ccc([N+](=O)[O-])cc1 (centres undefined) | inactive |
| Cc1ccccc1NC(=O)NC1(C(=O)N2CCCC2)CCCCC1 | inactive |
| Cc1nn(CC(=O)NC2CCCCC2)c(=O)c2cccn12 | inactive |
| O=C(COC(=O)[C@H](Cc1ccccc1)NC(=O)c1cccs1)Nc1cc(F)ccc1F | inactive |
| O=C(/C=C/c1ccco1)NC(=S)N1CCCCC1 | inactive |
| Cc1nn(C(C)(C)C)c(OC(=O)CC(C)C)c1S(=O)(=O)c1ccccc1 | inactive |
| CCNc1nc(N)nc(Oc2ccc(OCC)nn2)n1 | inactive |
| OCc1ccc(OCCCOc2cccc3cccnc23)cc1 | inactive |
| COC(=O)c1c(NC(=O)c2ccc(Cl)c(Cl)c2)sc2c1CCCC2 | inactive |
| Cc1ccc(OC(=O)c2cc3ccccc3o2)cc1 | inactive |
| CN(C)S(=O)(=O)c1ccc(NC(=O)N2CCOCC2)cc1 | inactive |
| CCOC(=O)CNC(=O)CSc1nnc(-c2cccc(OC)c2)n1CC | inactive |
| COc1ccc(/C=C2/C(=O)N(c3ccccc3)N=C2C)c(OC)c1 | inactive |
| COc1ccccc1N1CCN(C(=O)C(=O)N/N=C/c2ccccc2F)CC1 | inactive |
| CC(C)n1ncc2c(C(=O)N3CCN(Cc4cccs4)CC3)cc(C3CC3)nc21 | 25.9 µM (active) |
| Cc1cccc(C(=O)OCC(=O)NCC(C)C)c1O | inactive |
| Cc1ccc(NS(=O)(=O)c2ccc(F)cc2)nc1 | inactive |
| Cc1cccc(NC(=O)c2nc(S(=O)(=O)Cc3ccccc3)ncc2Cl)c1 | 2.06 µM (active) |
| CCN1CCN(C(=O)CCN2C(=O)c3ccccc3C2=O)CC1 | inactive |
| COc1ccc(C(=O)N(Cc2ccc(N(C)C)cc2)C2CCS(=O)(=O)C2)cc1 (centres undefined) | inactive |
| COCC(=O)Nc1c(I)c(C(=O)NCC(O)CO)c(I)c(C(=O)N(C)CC(O)CO)c1I (centres undefined) | inactive |

| Compound | Potency |
| --- | --- |
| Cc1ccc(C)c(N2CCN(C(=O)CCCCCn3c(=S)[nH]c4ccc(N5CCOCC5)cc4c3=O)CC2)c1 | 2.91 µM (active) |
| COc1ccc(-c2ccc(Nc3ccc(S(=O)(=O)N4CCCC4)cc3)nn2)cc1OC | 18.4 µM (active) |
| CC(C)(C)C(=O)Nc1ccc(C(=O)N/N=C/c2ccccc2OC(=O)c2ccc(Cl)cc2Cl)cc1 | 11.6 µM (active) |
| COC(=O)N1CN(C(=O)OC)CN(C(=O)OC)C1 | inactive |
| COc1ccc2[nH]cc(CCNc3ncnc4ccc(-c5ccc(C(=O)N(C)C)cc5)cc34)c2c1 | 9.2 µM (active) |
| Cc1nonc1OCCn1nnnc1N | inactive |
| CC(=O)NC(CC(=O)O)c1ccc(F)cc1 (centres undefined) | inactive |
| Cc1oc2nc(SCC(=O)NCc3cccnc3)nc(N)c2c1C | inactive |
| NS(=O)(=O)c1ccc(NC(=O)COC(=O)c2ccc(Cl)nc2)cc1 | inactive |
| CN(C(=O)COc1ccccc1)c1nnc(-c2ccncc2)s1 | inactive |
| Cc1ccccc1-c1nnn(CC(=O)c2ccc(S(=O)(=O)N3CCCC3)cc2)n1 | inactive |
| Cc1nn(Cc2ccccc2)c(C)c1C(=O)NCCCN1CCCC1=O | inactive |
| O=C(CN1CCCCCC1)NCCN1C(=O)S/C(=C\c2ccccc2Cl)C1=O | inactive |
| CCOC(=O)C1CN(S(=O)(=O)c2ccc(OC)cc2)c2cc(Cl)ccc2O1 (centres undefined) | 20.6 µM (active) |
| CC1=C(C(=O)Nc2ccccc2)C(c2ccc(C)cc2)n2nc(SCc3ccccc3C)nc2N1 (centres undefined) | inactive |
| CC(=O)c1cccc(NC(=O)C2COc3ccccc3O2)c1 (centres undefined) | inactive |
| O=C(CCCN1C(=O)/C(=C/c2ccccc2)SC1=S)Nc1ccc(O)cc1 | inactive |
| O=[N+]([O-])c1cccc(/C=N/Nc2ncc(Br)cn2)c1 | inactive |
| CNc1nc(-c2ccccc2)cc(-c2ccccc2)n1 | inactive |
| CCN(CC(=O)NCc1ccc(Cl)cc1)C(=O)CSc1ccccc1 | inactive |
| CCOC(=O)c1c(C)nc2c(c1C)c(=O)oc1ccccc12 | inactive |
| O=C(NCc1ccco1)c1nc(-c2ccccc2)n(-c2ccccc2)n1 | inactive |
| Cc1cc(C)n(-c2nnc(N3CCN(c4ccccc4)CC3)nn2)n1 | inactive |
| O=C(O)c1ccc(OCC2CCCO2)cc1 (centres undefined) | inactive |
| COc1ccc(-c2nnn(CC(=O)N(CCO)C(C(=O)NC3CCCC3)c3ccc(F)cc3)n2)cc1 (centres undefined) | inactive |
| COc1ccc(N2CCN(Cc3nnc(-c4ccccc4)o3)CC2)cc1 | inactive |
| COc1ccc([N+](=O)[O-])cc1N(CC(=O)Nc1ccccc1C(=O)N1CCOCC1)S(C)(=O)=O | inactive |
